In PubChem BioAssay (NCATS):
“And” between values parts separate entries of the source, which are not always exact repeats. Equal entries are not always repeated. Records with an inconclusive call do not appear. A call without a number means that no potency is given here. The source made the active and inactive calls. Unless noted, calls come from the whole dose curve; as a rule, active = well fitted curve in the direction sought with a large enough effect; inconclusive = small, poorly fitted or top-dose-only effect, or another doubt; inactive = no such curve, though single readings can be large; an effect the other way counts as inactive or inconclusive.

What was measured:
[1] = Cell Viability - SK-N-SH (AID 435; calls by dose curve;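 note: potency is the fitted concentration of half-maximal effect; compound exposure lasted 40 h at 37 °C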); details: SK-N-SH neuroblastoma cell viability qHTS
Outline: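 SK-N-SH human neuroblastoma cells (1500/well) were exposed to compounds in complete medium for 40 h at 37 °C, and intracellular ATP was then measured by CellTiter-Glo luminescence. AC50 was taken from Hill fits, normalized to DMSO and 100 uM tamoxifen.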

[2] = Cellular Toxicity (caspase-3) HUV-EC-C (AID 656); details: HUV-EC-C cells, caspase-3 activation (apoptosis), vehicle = 0, 100 µM tamoxifen = 100%; series mostly up to 92.2 µM
Outline: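 HUV-EC-C endothelial cells, 1000/well, were pre-incubated 5 hr at 37°C, then exposed to compounds for 16 hr at 37°C. Caspase-Glo 3/7 luminescence was read after 20 min at room temperature. AC50 came from Hill fits, normalized to DMSO and 100 uM tamoxifen.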

[3] = Cellular Toxicity (caspase-3) H-4-II-E (AID 663); details: H-4-II-E rat hepatoma; Potency: caspase-3 activation; series mostly up to 92.2 µM;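 note: cells exposed to compound for 16 hr before readout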
Outline: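 Caspase 3/7 activation measured in H-4-II-E cells in complete culture medium after 16 hr treatment at 37 °C, using luciferase-coupled substrate readout; AC50 values come from Hill-equation fits of normalized concentration-response data.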

[4] = MultiTox-Fluor Cytotoxicity Assay - LYMP1-002 - Dead Cells (AID 960); details: LYMP1-002 lymphoblastoid cells, dead-cell protease fluorescence; series mostly up to 46.1 µM; note: nearly all actives have a fitted effect of over 60% in size
Outline: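 Dead-cell fluorescence (Ex/Em 485/520) after 16 h compound exposure at 37 C of LYMP1-002 lymphoblastoid cells in complete medium; AC50 by Hill equation, with data scaled between DMSO and 15 uM tetraoctylammonium bromide.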

[5] = Cell Viability - LYMP2-004 (AID 966); details: LYMP2-004 lymphoblastoid cell viability, qHTS; series mostly up to 92.2 µM; note: nearly all actives have a fitted effect of over 65% in size
Outline: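 AC50 values come from Hill modelling of concentration-dependent loss of intracellular ATP, measured by CellTiter-Glo luminescence. Human LYMP2-004 lymphoblastoid cells (2500/well) were exposed to compound for 24 h at 37 C.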

[6] = Cell Viability - LYMP2-005 (AID 967); details: LYMP2-005 lymphoblastoid cell viability; series mostly up to 92.2 µM
Outline: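 CellTiter-Glo luminescence (cellular ATP) read-out; LYMP2-005 lymphoblastoid cells, 2500/well, 5 h pre-incubation, then 24 h compound exposure at 37 C in complete medium. Tetraoctylammonium bromide positive control; AC50 by standard Hill fit.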

[7] = Cell Viability - LYMP2-013 (AID 970); details: LYMP2-013 lymphoblastoid cells viability; series mostly up to 92.2 µM; note: nearly all actives have a fitted effect of over 55% in size
Outline: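 qHTS cytotoxicity: ATP-dependent luminescence (CellTiter-Glo, 30 min room temperature) read after 24 h compound exposure at 37 C of 2500 LYMP2-013 lymphoblastoid cells per well. Concentration-response fitted with Hill equation to give AC50.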

[8] = Cell Viability - LYMP2-025 (AID 976); details: LYMP2-025 lymphoblastoid cell viability; series mostly up to 92.2 µM
Outline: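 Cytotoxicity read as loss of intracellular ATP (luciferase luminescence) after 24 h compound treatment at 37 C. Uses LYMP2-025 lymphoblastoid cells in 1536-well format; Hill-equation modelling gives AC50; tetraoctylammonium bromide as positive control.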

[9] = Cell Viability - LYMP2-007 (AID 979); details: LYMP2-007 lymphoblastoid cell viability; series mostly up to 92.2 µM;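 note: cells exposed to compound for 24 h before reading; nearly all actives have a fitted effect of over 60% in size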; note: potency is the fitted concentration of half-maximal effect
Outline: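 AC50 values come from Hill-equation fits of luminescent intracellular ATP (CellTiter-Glo, 30 min, room temperature) following 24 h compound exposure at 37 C. Cells: LYMP2-007 lymphoblastoid line, 2500 per well, in complete culture medium.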

[10] = Cell Viability - LYMP2-014 (AID 983); details: LYMP2-014 lymphoblastoid cells, viability qHTS; series mostly up to 92.2 µM; note: nearly all actives have a fitted effect of over 50% in size
Outline: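 Intracellular ATP loss, read by luciferase luminescence, measures acute cytotoxicity after 24 h compound exposure of lymphoblastoid LYMP2-014 cells (2500/well, 37 C). Concentration-response data fitted to the Hill equation for AC50.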

[11] = Cell Viability - LYMP2-018 (AID 985); details: LYMP2-018 lymphoblastoid cells, viability (qHTS); series mostly up to 92.2 µM; note: nearly all actives have a fitted effect of over 50% in size
Outline: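 Viability read as CellTiter-Glo luminescence (cellular ATP) after 24 hr compound exposure at 37 C of 2500 LYMP2-018 lymphoblastoid cells/well, pre-plated 5 hr. Hill-equation modelling gave AC50.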

[12] = Cell Viability - LYMP2-022 (AID 987); details: LYMP2-022 lymphoblastoid cell viability; series mostly up to 92.2 µM; note: nearly all actives have a fitted effect of over 55% in size
Outline: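 Cytotoxicity read as decreased cellular ATP (CellTiter-Glo luminescence, 30 min room temperature) after 24 hours compound exposure of 2500 lymphoblastoid LYMP2-022 cells/well at 37 C. Concentration-response data fitted with standard Hill equation for AC50.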

[13] = Cell Viability - LYMP2-024 (AID 988); details: LYMP2-024 lymphoblastoid cell viability; series mostly up to 92.2 µM; note: nearly all actives have a fitted effect of over 60% in size
Outline: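 Cytotoxicity was taken as a decrease in ATP (CellTiter-Glo luminescence) after 24 hr compound exposure at 37 C of LYMP2-024 lymphoblastoid cells, 2500 cells/well. Concentration-response data were fitted to the Hill equation to give AC50.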

[14] = qHTS assay for small molecule agonists of retinoid X receptor alpha signaling (AID 588544); details: HEK293T RXRa-UAS-bla, beta-lactamase reporter, 18 h; 530 nm emission
[15] = target: Thyroid hormone receptor beta (Homo sapiens) (UniProt P10828); assay: qHTS assay for small molecule agonists of thyroid hormone receptor beta signaling (AID 588545; calls by dose curve); details: TR-UAS-bla GripTite HEK 293, beta-lactamase ratio, agonist mode, 18 h; series mostly up to 76.7 µM
Outline: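 Agonist activity was read as beta-lactamase CCF4 fluorescence (405 ex, 460/530 em), scaled between DMSO (0%) and 10 nM T3 (100%), then Hill-fitted for EC50 and efficacy. HEK 293 TR-UAS-bla cells in 2% charcoal/dextran FBS medium were exposed 18 h at 37 C.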

[16] = qHTS assay for small molecule antagonists of retinoid X receptor alpha signaling (AID 588546); details: HEK293T RXRa-UAS-bla, beta-lactamase ratio, antagonist mode; measured here: W530 green channel, cytotoxicity proxy;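 note: cells stimulated with 9-cis-retinoic acid as agonist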
Outline: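 Beta-lactamase reporter inhibition, read as CCF4 fluorescence ratio (ex 405, em 460/530 nm) after 2 h at RT. HEK293T UAS-bla cells, 2500/well, were stimulated with 9-cis-RA at 500 or 100 nM final alongside test compound for 18 h at 37 C.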

[17] = target: Thyroid hormone receptor beta (Homo sapiens) (UniProt P10828); assay: qHTS assay for small molecule antagonists of thyroid hormone receptor beta signaling (AID 588547; active = well fitted inhibition curve with a large enough effect in the signal ratio, with a control signal flat, not every such curve was filed as active; the % refers to the signal ratio;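 note: cells stimulated with 0.4 nM T3 agonist during compound exposure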); details: TR-UAS-bla HEK293, beta-lactamase ratio, antagonist mode, 18 h
Outline: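 TR-UAS-bla GripTite HEK293 cells in 2% charcoal/dextran FBS medium were preincubated 4 h at 37 C, given compound (0.59 nM to 92 uM) plus 0.4 nM T3 (final) for 18 h, then CCF4 for 2 h at RT; Hill fit gave IC50.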

[18] = target: Tumor necrosis factor (Homo sapiens) (UniProt P01375); assay: qHTS assay to identify small molecules that stimulate Tumor Necrosis Factor-alpha (TNF-alpha) secretion (AID 651757; active = well fitted curve in the direction sought with a large enough effect in the signal ratio; the % refers to the signal ratio); details: Human cells, HTRF 665/615 ratio; series mostly up to 92.2 µM
Outline: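 Secreted TNF-alpha quantified by TR-FRET sandwich of two labeled anti-TNF-alpha antibodies, incubated 3 hr at room temperature. Preceded by 17 hr, 37 C compound treatment of THP-1 cells at 3000 cells/well.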

[19] = qHTS assay for cell viability of HEK293 cells (AID 743288); details: ATP luminescence (CellTiter-Glo), 18 h, stronger effect = lower value; note: nearly all actives have a fitted effect of over 50% in size
Outline: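 After 18 h compound exposure at 37 C, parental HEK293 cells (2,000/well) are lysed with CellTiter-Glo and luminescence is read following 30 min at room temperature.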

[20] = target: Nuclear receptor subfamily 1 group I member 2 (Rattus norvegicus) (UniProt Q9R1A7); assay: qHTS assay for small molecule activators of the rat pregnane X receptor (rPXR) signaling pathway (AID 651751; call rule not given here); details: rPXR reporter cells, luciferase (One-Glo), 24 h
Nuclear receptor subfamily 1 group I member 2 (Rattus norvegicus), sequence (Q9R1A7 whole entry, looked up): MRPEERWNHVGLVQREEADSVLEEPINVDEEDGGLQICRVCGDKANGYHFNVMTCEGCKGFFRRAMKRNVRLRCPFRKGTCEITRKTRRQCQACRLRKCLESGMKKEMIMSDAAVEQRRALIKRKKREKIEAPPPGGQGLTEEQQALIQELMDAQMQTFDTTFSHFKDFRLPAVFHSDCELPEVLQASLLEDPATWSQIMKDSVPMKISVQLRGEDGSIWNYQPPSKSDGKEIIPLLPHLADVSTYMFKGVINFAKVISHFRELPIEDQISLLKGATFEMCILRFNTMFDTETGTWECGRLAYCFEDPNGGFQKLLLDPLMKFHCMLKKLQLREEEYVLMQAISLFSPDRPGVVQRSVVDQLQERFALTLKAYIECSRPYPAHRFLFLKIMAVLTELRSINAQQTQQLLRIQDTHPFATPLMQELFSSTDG

Tumor necrosis factor (Homo sapiens), sequence (P01375 whole entry, looked up): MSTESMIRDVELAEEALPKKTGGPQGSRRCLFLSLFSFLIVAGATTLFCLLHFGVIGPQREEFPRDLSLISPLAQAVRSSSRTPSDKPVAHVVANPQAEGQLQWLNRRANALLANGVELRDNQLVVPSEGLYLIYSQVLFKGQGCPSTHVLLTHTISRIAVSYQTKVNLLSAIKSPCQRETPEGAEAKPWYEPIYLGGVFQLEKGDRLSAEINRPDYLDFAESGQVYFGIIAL
Thyroid hormone receptor beta (Homo sapiens), sequence (P10828 whole entry, looked up): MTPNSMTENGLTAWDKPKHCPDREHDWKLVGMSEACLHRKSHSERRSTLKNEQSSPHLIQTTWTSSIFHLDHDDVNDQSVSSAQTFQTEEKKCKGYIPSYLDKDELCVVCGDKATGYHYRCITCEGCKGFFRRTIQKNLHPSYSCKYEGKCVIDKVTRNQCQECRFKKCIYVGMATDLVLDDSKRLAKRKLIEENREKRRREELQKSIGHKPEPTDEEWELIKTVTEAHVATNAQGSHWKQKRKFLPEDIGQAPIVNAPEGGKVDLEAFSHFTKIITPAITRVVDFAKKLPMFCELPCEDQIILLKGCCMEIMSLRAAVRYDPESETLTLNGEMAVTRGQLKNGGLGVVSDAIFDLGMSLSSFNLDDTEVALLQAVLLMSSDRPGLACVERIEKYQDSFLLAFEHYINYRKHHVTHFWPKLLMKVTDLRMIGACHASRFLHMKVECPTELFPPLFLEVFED

Compound: C=CCOCC1CO1 (stereo not given)
- Potency [1]: > 92 µM (inactive)
- outcome [2]: inactive
- Potency [3]: inactive
- Potency [4]: inactive
- Potency [5]: inactive
- Potency [6]: inactive
- Potency [7]: inactive
- Potency [8]: inactive
- Potency [9]: inactive
- Potency [10]: inactive
- Potency [11]: inactive
- Potency [12]: inactive
- Potency [13]: inactive
- max response [14]: 1.34%
- Potency [15]: inactive
- max response [16]: 2.33%
- activity change % (negative = inhibition) [17]: 1.27% (inactive)
- outcome [18]: inactive
- max response [19]: -5.74% (inactive)
- max response [20]: -1.61% (inactive)

Compound: CCC(Cl)[N+](=O)[O-] (stereo not given)
- Potency [1]: > 92 µM (inactive)
- outcome [2]: inactive
- Potency [3]: inactive
- Potency [4]: inactive
- Potency [5]: inactive
- Potency [6]: inactive
- Potency [7]: inactive
- Potency [8]: inactive
- Potency [9]: inactive
- Potency [10]: inactive
- Potency [11]: inactive
- Potency [12]: inactive
- Potency [13]: inactive
- max response [14]: -8.6%
- Potency [15]: inactive
- max response [16]: -9.88%
- activity change % (negative = inhibition) [17]: -30.2% (inactive)
- outcome [18]: inactive
- max response [19]: -3.51% (inactive)
- max response [20]: -0.428% (inactive)

Compound: CCCCCCCCCCCCCl
- Potency [1]: > 92 µM (inactive)
- outcome [2]: inactive
- Potency [4]: inactive
- Potency [5]: inactive
- Potency [6]: inactive
- Potency [7]: inactive
- Potency [8]: inactive
- Potency [9]: inactive
- Potency [10]: inactive
- Potency [11]: inactive
- Potency [12]: inactive
- Potency [13]: inactive
- max response [14]: -9.69%
- Potency [15]: inactive
- max response [16]: -8.5%
- activity change % (negative = inhibition) [17]: -6.1% (inactive)
- outcome [18]: inactive
- max response [19]: -0.903% (inactive)
- max response [20]: 3.36% (inactive)

Compound: C=CC(=O)OCC(C)C
- Potency [1]: > 92 µM (inactive)
- outcome [2]: inactive
- Potency [4]: inactive
- Potency [5]: inactive
- Potency [6]: inactive
- Potency [7]: inactive
- Potency [8]: inactive
- Potency [9]: inactive
- Potency [10]: inactive
- Potency [11]: inactive
- Potency [12]: inactive
- Potency [13]: inactive
- max response [14]: -3.12%
- Potency [15]: inactive
- max response [16]: 4.12%
- activity change % (negative = inhibition) [17]: -1.18% (inactive)
- outcome [18]: inactive
- max response [20]: -2.18% (inactive)

Compound: CCCBr
- Potency [1]: > 92 µM (inactive)
- outcome [2]: inactive
- Potency [3]: inactive
- Potency [4]: inactive
- Potency [5]: inactive
- Potency [6]: inactive
- Potency [7]: inactive
- Potency [8]: inactive
- Potency [9]: inactive
- Potency [10]: inactive
- Potency [11]: inactive
- Potency [12]: inactive
- Potency [13]: inactive
- max response [14]: -13.5%
- Potency [15]: inactive
- max response [16]: -1.75%
- activity change % (negative = inhibition) [17]: 3.13% (inactive)
- outcome [18]: inactive
- max response [19]: -3.65% (inactive)
- max response [20]: -1.34% (inactive)

Compound: Nc1ccc(Cc2ccc(N)cc2)cc1
- Potency [1]: > 92 µM (inactive)
- outcome [2]: inactive
- Potency [3]: inactive
- Potency [4]: inactive
- Potency [5]: inactive
- Potency [6]: inactive
- Potency [7]: inactive
- Potency [8]: inactive
- Potency [9]: inactive
- Potency [10]: inactive
- Potency [11]: inactive
- Potency [13]: inactive
- max response [14]: 7.13%
- Potency [15]: inactive
- max response [16]: -3.16% and 6.7%
- activity change % (negative = inhibition) [17]: 11% (inactive) and -9.43% (inactive)
- max response [19]: 9.53% (inactive) and -1.85% (inactive)
- max response [20]: 4.75% (inactive) and 4.67% (inactive)

Compound: Nc1cccc2ccccc12
- Potency [1]: > 92 µM (inactive)
- outcome [2]: inactive
- Potency [3]: inactive
- Potency [4]: inactive
- Potency [5]: inactive
- Potency [6]: inactive
- Potency [8]: inactive
- Potency [9]: 39.8 µM (active)
- Potency [10]: inactive
- Potency [11]: inactive
- Potency [15]: inactive
- max response [16]: -8.8%
- activity change % (negative = inhibition) [17]: 1.61% (inactive)
- outcome [18]: inactive
- max response [19]: -0.157% (inactive)
